Measured values reported in PubChem BioAssay (Tox21).
Records with an inconclusive call do not appear. Where a call stands in place of a potency, no number is given. The source made the active and inactive calls. The call rests on the fitted dose curve.

Test: Nuclear factor erythroid 2-related factor 2/antioxidant responsive element (Nrf2/ARE) small molecule agonists: luciferase reporter gene qHTS assay in human keratinocytes (AID 1919969); further: nearly all actives have a fitted effect of over 35% in size
Conditions: KeratinoSens HaCaT ARE-luciferase, luminescence, 24 h; series mostly up to 92.4 µM
From the text: National Center for Advancing Translational Sciences [NCATS]
Division of Preclinical Innovation [DPI]
U.S. Environmental Protection Agency [EPA]
National Institutes of Environmental Health Sciences [NIEHS]
National Toxicology Program [NTP]
U.S. Food and Drug Administration [FDA]
Oxidative stress has been implicated in the pathogenesis of a variety of diseases ranging from cancer to neurodegeneration. The antioxidant response element (ARE) signaling pathway plays an important role in the amelioration of oxidative stress. The KeratinoSens (Givaudan, Switzerland) is an in vitro test method which quantifies luciferase induction as a measure of activation of Keap1-Nrf2-antioxidationt/electrophile response element (ARE) dependant pathway in HaCaT human keratinocytes stably transfected with a selectable plasmid. The KeratinoSens assay is a cell-based assay with a reporter cell line to detect potential skin sensitizers by their ability to induce the Nrf2/ARE-response. The activation of the report gene under culture conditions can be detected by ONE-Glo Luciferase Assay System (Promega, Madison, WI). This cell line has been used to screen the Tox21 10K compound library to identify agonists that induce oxidative stress. The cytotoxicity of the Tox21 compound library against the KS-ARE cell line was tested in parallel by measuring the cell viability using CellTiter- Fluor assay system (Promega, Madison, WI) in the same wells.
HaCaT derived cell line KeratinoSens were dispensed at 1,500 cells/5uL/well in 1536-well white wall/solid bottom plates using a Multidrop Combi (ThermoFisher Scientific, Waltham, MA) dispenser. After the assay plates were incubated at 37 C/5% CO2 for 5 h, 23 nL of compounds dissolved in DMSO, positive controls or DMSO only was transferred to the assay plate by a pintool workstation (Kalypsys, San Diego, CA). The plates were incubated at 37 C/5% CO2 for 23 h, followed by addition of 1uL/well of CellTiter-Fluor reagent into the assay plates using a Flying Reagent Dispenser (Aurora Discovery, San Diego, CA) for cell viability readout that measures cytotoxicity. After 1 h incubation at 37 C/5% CO2 the fluorescence intensity was measured using a ViewLux (PerkinElmer, Shelton, CT) plate reader. Then 4uL/well of One-Glo were added using a Flying Reagent Dispenser. After the plates were incubated at room temperature for 30 min, the luminescence intensity in the assay plates was measured using ViewLux plate reader.
Potency means the concentration at half of the fitted maximal effect.

| Compound | Potency |
| --- | --- |
| CC[C@H]1C[C@H]2[C@@H]3CCC4=CC(=O)CC[C@@H]4[C@H]3CC[C@]2(C)[C@H]1O | 11.9 µM (active) |
| Cc1ccccc1C(=O)Nc1cccc(OC(C)C)c1 | inactive |
| CC1(C)[C@H](/C=C2\CCSC2=O)[C@@H]1C(=O)OCc1coc(Cc2ccccc2)c1 | 61.1 µM (active) |
| CCN(C(C)=O)c1cccc(-c2ccnc3c(C#N)cnn23)c1 | inactive |
| CNC(=O)O/N=C(\C)C(C)S(C)(=O)=O (stereo not given) | 708 µM (active) |
| CC(Cc1ccccc1)NCCCCl (stereo not given) | inactive |
| CN(C)[C@@H]1C(=O)C(C(N)=O)=C(O)[C@@]2(O)C(=O)C3=C(O)c4c(O)ccc(Cl)c4[C@@](C)(O)[C@H]3C[C@@H]12 | inactive |
| Cc1nnc2n1-c1sc(CCC(=O)N3CCOCC3)cc1C(c1ccccc1Cl)=NC2 | inactive |
| CNNC | inactive |
| COP(=O)(OC)O/C(=C\Cl)c1cc(Cl)c(Cl)cc1Cl | 68.6 µM (active) |
| Clc1cc(Cl)c(-c2cc(Cl)c(Cl)cc2Cl)cc1Cl | inactive |
| O=C1NC(=O)C(=O)C(=O)N1 | inactive |
| CC(CC(C(N)=O)(c1ccccc1)c1ccccc1)N(C)C (stereo not given) | inactive |
| Fc1ccc(C(OCCN2CCN(CCCc3ccccc3)CC2)c2ccc(F)cc2)cc1 | inactive |
| COP(=O)(OC)O/C(C)=C/C(=O)N(C)C | inactive |
| Cc1nc(N(C)C)nc(OC(=O)N(C)C)c1C | inactive |
| CCC1(c2ccccc2)C(=O)NC(=O)NC1=O | inactive |
| C=CCOC(=O)C(C)(C)OC(=O)c1cc(-n2c(=O)cc(C(F)(F)F)n(C)c2=O)ccc1Cl | inactive |
| CCCN(CCC)c1c([N+](=O)[O-])cc(S(N)(=O)=O)cc1[N+](=O)[O-] | inactive |
| CC[C@@H](CO)NC(=O)[C@@H]1C=C2c3cccc4c3c(cn4C)C[C@H]2N(C)C1 | inactive |

| Compound | Potency |
| --- | --- |
| CC(O)C#N (stereo not given) | 61.1 µM (active) |
| COc1cc(C[C@@H](C)N)c(OC)cc1C | inactive |
| Oc1cccc(Cl)c1Cl | inactive |
| CC(C)(c1ccc(O)c(-c2ccccc2)c1)c1ccc(O)c(-c2ccccc2)c1 | inactive |
| CC1(C)CC/C(=C/c2ccc(Cl)cc2)C1(O)Cn1cncn1 (stereo not given) | 43 µM (active) |
| CCCCc1ccc(O)cc1 | inactive |
| CCN[C@@H](C)Cc1cccc(C(F)(F)F)c1 | inactive |
| c1ccc(Nc2ccc(Nc3ccccc3)cc2)cc1 | 27.2 µM (active) |
| Nc1cc2c3c(c1)C(c1ccccc1)=N[C@@H](NC(=O)c1cccnc1)C(=O)N3CC2 | inactive |
| COc1ccc(Cc2nccc3cc(OC)c(OC)cc23)cc1OC | inactive |
| N#Cc1cc(I)c(O)c(I)c1 | inactive |
| CC(C)N(CCC(C(N)=O)(c1ccccc1)c1ccccn1)C(C)C (stereo not given) | inactive |
| O=C(O)C(F)(F)C(F)(F)C(F)(F)C(F)(F)C(F)(F)F | inactive |
| CC(C)(C)c1cc([N+](=O)[O-])cc(C(C)(C)C)c1O | 34.4 µM (active) |
| N#CC(Br)(Br)C(N)=O | inactive |
| CCCCOC(=O)[C@@H](C)Oc1ccc(Oc2ccc(C#N)cc2F)cc1 | inactive |
| Oc1ccccc1Br | inactive |
| COc1cnc(OC)n2nc(NS(=O)(=O)c3c(OCC(F)F)cccc3C(F)(F)F)nc12 | inactive |
| C#CC1(O)CCCCC1 | inactive |
| C[C@H](CN1CCOCC1)C(C(=O)N1CCCC1)(c1ccccc1)c1ccccc1 | inactive |
